The panel holds about 79,000 compounds, 15% with a hit somewhere; the sample as a whole holds those more often. No stated cut-off is given here; in the data, active means growth inhibition above about 70%; inactive means the rest.
Assays:
[1] = NCI Yeast Anticancer Drug Screen. Data for the rad50 strain (AID 155);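 further: 0% = growth of vehicle-only cultures of the same strain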; details: S. cerevisiae rad50 strain growth inhibition; at 50.0 µM; active compounds read high
In short: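 Compounds were tested on a yeast strain with an engineered DNA damage repair alteration; the reported value is growth inhibition normalised to vehicle treatment.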

[2] = NCI Yeast Anticancer Drug Screen. Data for the mec2-1 strain (AID 157); details: S. cerevisiae mec2-1 strain, at 50.0 µM, active compounds read high
In short: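 mec2-1 yeast strain, carrying an alteration in DNA damage repair or cell cycle control, was exposed to compounds; growth inhibition was measured relative to vehicle-treated controls.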

[3] = NCI Yeast Anticancer Drug Screen. Data for the sgs1 mgt1 strain (AID 161);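 further: 0% = growth of cultures given vehicle only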; details: S. cerevisiae sgs1 mgt1 strain, at 50.0 µM, active compounds read high
In short: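 Compounds are added to genetically altered yeast, and growth is compared with cultures given vehicle alone to give percent inhibition.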

[4] = NCI Yeast Anticancer Drug Screen. Data for the cln2 rad14 strain (AID 165);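 further: 0% = growth equal to vehicle treated cultures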; details: S. cerevisiae cln2 rad14 strain, at 50.0 µM, active compounds read high
In short: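 Yeast carrying cln2 and rad14 alterations (cell cycle control and DNA damage repair) were exposed to compounds. Growth inhibition was measured against vehicle-treated controls.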

[5] = NCI Yeast Anticancer Drug Screen. Data for the bub3 strain (AID 167); details: S. cerevisiae bub3 mutant strain, at 50.0 µM, active compounds read high
In short: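 Growth of a checkpoint-deficient yeast mutant is measured after compound exposure. Values represent inhibition relative to vehicle.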

[6] = NCI Yeast Anticancer Drug Screen. Data for the mlh1 rad18 strain (AID 175); details: S. cerevisiae mlh1 rad18 strain growth inhibition; at 50.0 µM; active compounds read high
In short: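 Growth inhibition of the yeast strain was measured after compound exposure and expressed relative to vehicle-treated controls. The strain carries defined defects in DNA damage repair.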

Measured: growth inhibition

COc1cc2c(c3c1c(=O)c1ccc(F)cc1n3C)C=CC(C)(C)O2
inactive: [1] -4.35% | [2] -28.6% | [3] -16.9% | [4] -23.9% | [5] -7.7% | [6] -5.6%

Cc1ccccc1C(=O)c1ccc2ccccc2c1
inactive: [1] 11.4% | [2] 26.2% | [3] 28.2% | [4] 9.35% | [5] 9.3% | [6] 25.4%

CC(C)C(NCc1c(O)ccc2c(-c3ccccc3)cc(=O)oc12)C(=O)O (stereo unspecified)
inactive: [1] -33.5% | [2] -21.6% | [3] -19% | [4] -12.2% | [5] -35.5% | [6] -10.2%

CC1(C)CNC(=O)C2(C=NC(C)(C)CNC(=O)C3(C=N1)CCCO3)CCCO2 (stereo unspecified)
inactive: [1] -10.2% | [2] -5.6% | [3] -36.2% | [4] -8.55% | [5] -17.6% | [6] -11.2%

c1cc(Sc2nc(Sc3ccncc3)nc(Sc3ccncc3)n2)ccn1
inactive: [1] 5.15% | [2] 8.6% | [3] 14.8% | [4] 39.2% | [5] -9.7% | [6] -7.25%

O=Cc1ccc(-c2ccc([N+](=O)[O-])cc2)o1
inactive: [1] 3.7% | [2] 9% | [3] -9.5% | [4] -7.8% | [5] -0.3% | [6] 3.6%

CCCC(O)CNCC1CCC2CCc3cccc1c32 (stereo unspecified)
inactive: [1] -2.9% | [2] 5.8% | [3] 4.5% | [4] 2.05% | [5] 20.4% | [6] 18.9%

CC(=O)N(C(C)=O)n1c(Cc2ccc(C)cc2)nn(C(C)=O)c1=O
inactive: [1] -26.9% | [2] 15.2% | [3] -16.9% | [4] 13.3% | [5] -1.75% | [6] -27.9%

c1ccc(CCCC2Sc3cccc4cccc(c34)S2)cc1
inactive: [1] -47.2% | [2] -25.6% | [3] -18.6% | [4] 14.4% | [5] -16% | [6] -28.5%

CNc1c2c(nc3ccccc13)CCCC2
inactive: [1] 1.95% | [2] -10.3% | [3] -10.1% | [4] -44.4% | [5] 15.1% | [6] -19.2%

COc1cnc(NS(=O)(=O)c2ccc(N)cc2)nc1
inactive: [1] -12.2% | [2] -9.8% | [3] -9.45% | [4] 10.2% | [5] -10% | [6] -7.2%

COc1ccccc1/C=C1/Sc2scc(CC(=O)Nc3ccccc3)[n+]2C1=O
inactive: [1] 8.9% | [2] 4% | [3] 23.6% | [4] 17.7% | [5] -4.7% | [6] 24.8%

COc1c(OC(C)=O)c(Cl)cc(C=O)c1[N+](=O)[O-]
inactive: [1] 47.1% | [2] 28.7% | [3] 30.1% | [4] 22.1% | [5] 22% | [6] 62.5%

Cc1ccc(-c2n[nH]c(=O)n2N)cc1
inactive: [1] 3.5% | [2] -23% | [3] 0.85% | [4] 5.45% | [5] 0.45% | [6] 7.25%

CCCC(O)C(C)(C)[N+](=O)[O-] (stereo unspecified)
inactive: [1] 60.9% | [2] 5.45% | [3] 12.9% | [4] -2.85% | [5] 8% | [6] 9.95%

CCCCNc1ccc2c(C)cc(=O)oc2c1
inactive: [1] -22.9% | [2] -30.6% | [3] -16.9% | [4] 0.7% | [5] -21.4% | [6] -17.4%

Cc1c(C(C)C(=O)O)c2ccccc2n1C (stereo unspecified)
inactive: [1] 39% | [2] 12.9% | [3] 31.9% | [4] 33.1% | [5] 56.8% | [6] 45.1%

Nc1ccc(C(=O)Nc2cccc(OCc3nc(N)nc(N)c3-c3ccc(Cl)cc3)c2)cc1
inactive: [1] 16.6% | [2] -6.15% | [3] -16.2% | [4] 16.5% | [5] 2.3% | [6] 13.2%

Cc1cc(C)c(C(=O)c2ccccc2C(=O)c2ccccc2)c(C)c1
inactive: [1] 20.5% | [2] -5.55% | [3] 17.2% | [4] 20.2% | [5] 20.6% | [6] 11.5%

CCCCSCC(N)C(=O)OC (stereo unspecified)
inactive: [1] 19.1% | [2] -11.2% | [3] 4% | [4] -65.5% | [5] 3.75% | [6] 2.8%

Cc1cn(C2CC(N)C(C(=O)NCC(=O)O)O2)c(=O)[nH]c1=O (stereo unspecified)
inactive: [1] -19.9% | [2] -54.5% | [3] -0.6% | [4] 2.65% | [5] -40.1% | [6] -26.1%
